# Experimental data published in publication PMC7862700, “An all-to-all approach to the identification of sequence-specific readers for epigenetic DNA modifications on cytosine”.
# Tests used:
# Test in all cases: DAPPL (digital affinity profiling via proximity ligation, sequencing); 10 mM Tris-HCl pH 7.5, 50 mM NaCl, 1 mM DTT, 4% glycerol, room temperature, 30 min; GST-TFs on glutathione beads, 16-mer random dsDNA library, 0.1% formaldehyde crosslink after washing; high values mean tight binding
# Conditions in all cases: protein: recombinant; tags: N-terminal GST; dsDNA, one strand shown
# [1] = target: T1, ELK1 (Homo sapiens, UniProt P19419 1-428)
# T1 sequence: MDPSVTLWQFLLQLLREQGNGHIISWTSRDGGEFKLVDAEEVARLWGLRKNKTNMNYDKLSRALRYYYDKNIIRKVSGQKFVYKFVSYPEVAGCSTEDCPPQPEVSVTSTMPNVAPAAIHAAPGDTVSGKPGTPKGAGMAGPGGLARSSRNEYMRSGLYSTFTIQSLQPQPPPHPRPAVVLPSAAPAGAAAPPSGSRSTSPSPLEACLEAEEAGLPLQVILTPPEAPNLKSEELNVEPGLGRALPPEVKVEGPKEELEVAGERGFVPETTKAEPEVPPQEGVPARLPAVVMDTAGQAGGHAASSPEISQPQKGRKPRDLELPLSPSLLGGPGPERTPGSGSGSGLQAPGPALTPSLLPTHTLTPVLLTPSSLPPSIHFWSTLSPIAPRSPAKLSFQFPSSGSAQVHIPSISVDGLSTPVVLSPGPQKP
# Summary of the method: (§1)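 Binding signal is defined as a hexamer's read frequency for one factor over its frequency for the tag-only sample. To obtain reads, GST-fused human transcription factors were expressed in yeast, captured on glutathione beads, barcoded with DNA and pooled with that sample. Pools met 200 nmole of a 16-mer random double-stranded DNA library in Tris/NaCl/DTT/glycerol buffer for 30 min at room temperature before washing, 0.1% formaldehyde crosslinking, proximity ligation (BsaI/T4 ligase, 1 h, 37 °C), PCR and Illumina NextSeq500 sequencing.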
# [2] = target: T2, GABPA (Homo sapiens, UniProt Q06546 1-454)
# T2 sequence: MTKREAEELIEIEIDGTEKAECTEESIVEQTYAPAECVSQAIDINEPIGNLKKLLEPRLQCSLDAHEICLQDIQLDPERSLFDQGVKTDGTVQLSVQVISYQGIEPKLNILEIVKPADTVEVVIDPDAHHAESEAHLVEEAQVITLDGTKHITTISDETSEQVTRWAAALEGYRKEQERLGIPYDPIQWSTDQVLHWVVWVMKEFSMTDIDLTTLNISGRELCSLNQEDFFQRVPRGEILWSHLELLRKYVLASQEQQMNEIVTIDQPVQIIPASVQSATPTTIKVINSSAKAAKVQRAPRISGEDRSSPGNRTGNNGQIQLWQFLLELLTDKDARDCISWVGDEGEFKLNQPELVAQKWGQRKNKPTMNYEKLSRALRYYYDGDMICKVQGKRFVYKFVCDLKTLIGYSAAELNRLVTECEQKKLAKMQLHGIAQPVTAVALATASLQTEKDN
# Summary of the method: as §1
# [3] = target: T3, ERG (Homo sapiens, UniProt P11308 1-479)
# T3 sequence: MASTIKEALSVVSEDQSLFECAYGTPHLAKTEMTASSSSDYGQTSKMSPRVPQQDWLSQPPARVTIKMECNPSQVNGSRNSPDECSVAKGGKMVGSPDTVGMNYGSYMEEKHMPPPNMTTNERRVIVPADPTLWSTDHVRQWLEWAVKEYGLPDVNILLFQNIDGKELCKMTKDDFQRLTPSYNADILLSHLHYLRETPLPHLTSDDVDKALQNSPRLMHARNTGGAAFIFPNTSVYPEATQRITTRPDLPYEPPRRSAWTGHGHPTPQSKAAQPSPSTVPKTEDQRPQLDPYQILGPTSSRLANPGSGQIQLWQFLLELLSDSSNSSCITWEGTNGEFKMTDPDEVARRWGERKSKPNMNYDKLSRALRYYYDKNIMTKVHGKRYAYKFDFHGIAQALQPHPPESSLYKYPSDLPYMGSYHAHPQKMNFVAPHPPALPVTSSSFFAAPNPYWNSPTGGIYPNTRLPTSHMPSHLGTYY
# Summary of the method: as §1
# [4] = target: ELF1 (Homo sapiens, UniProt P32519 1-619)
# Chain of ELF1 (P32519 whole entry): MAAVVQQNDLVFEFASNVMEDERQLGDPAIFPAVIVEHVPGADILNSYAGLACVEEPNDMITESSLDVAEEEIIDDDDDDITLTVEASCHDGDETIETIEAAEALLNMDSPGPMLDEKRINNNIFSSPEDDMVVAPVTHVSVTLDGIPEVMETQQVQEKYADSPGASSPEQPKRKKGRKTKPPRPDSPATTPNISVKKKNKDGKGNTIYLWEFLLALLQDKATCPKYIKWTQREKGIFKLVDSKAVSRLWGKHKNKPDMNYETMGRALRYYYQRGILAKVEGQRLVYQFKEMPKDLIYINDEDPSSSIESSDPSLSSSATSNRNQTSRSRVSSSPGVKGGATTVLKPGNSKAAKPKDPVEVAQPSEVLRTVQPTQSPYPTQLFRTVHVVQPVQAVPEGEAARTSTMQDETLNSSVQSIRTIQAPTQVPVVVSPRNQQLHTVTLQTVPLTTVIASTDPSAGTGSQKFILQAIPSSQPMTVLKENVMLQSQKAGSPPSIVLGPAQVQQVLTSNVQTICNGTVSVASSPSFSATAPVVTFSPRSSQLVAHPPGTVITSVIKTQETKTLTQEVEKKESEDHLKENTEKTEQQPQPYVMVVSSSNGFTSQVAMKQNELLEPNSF
# Summary of the method: as §1
# [5] = target: T4, EHF (Homo sapiens, UniProt Q9NZC4 1-300)
# T4 sequence: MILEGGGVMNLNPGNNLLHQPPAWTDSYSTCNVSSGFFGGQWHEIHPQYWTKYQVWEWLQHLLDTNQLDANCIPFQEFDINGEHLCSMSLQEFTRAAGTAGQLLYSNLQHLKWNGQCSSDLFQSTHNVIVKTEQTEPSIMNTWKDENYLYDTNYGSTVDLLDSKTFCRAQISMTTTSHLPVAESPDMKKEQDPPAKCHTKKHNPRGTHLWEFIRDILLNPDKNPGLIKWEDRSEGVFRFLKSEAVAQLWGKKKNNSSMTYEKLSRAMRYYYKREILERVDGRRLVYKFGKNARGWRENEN
# Summary of the method: as §1
# [6] = target: SPIB (Homo sapiens, UniProt Q01892 1-262)
# Chain of SPIB (Q01892 whole entry): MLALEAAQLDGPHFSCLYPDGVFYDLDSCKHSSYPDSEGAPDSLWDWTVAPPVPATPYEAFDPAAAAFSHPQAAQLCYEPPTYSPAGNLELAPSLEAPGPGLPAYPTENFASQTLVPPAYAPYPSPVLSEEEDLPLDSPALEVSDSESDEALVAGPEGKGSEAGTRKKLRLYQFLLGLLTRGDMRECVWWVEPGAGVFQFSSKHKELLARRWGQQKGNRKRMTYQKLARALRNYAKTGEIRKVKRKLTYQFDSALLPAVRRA
# Summary of the method: as §1
# [7] = target: T5, ELK3 (Homo sapiens, UniProt P41970 1-407)
# T5 sequence: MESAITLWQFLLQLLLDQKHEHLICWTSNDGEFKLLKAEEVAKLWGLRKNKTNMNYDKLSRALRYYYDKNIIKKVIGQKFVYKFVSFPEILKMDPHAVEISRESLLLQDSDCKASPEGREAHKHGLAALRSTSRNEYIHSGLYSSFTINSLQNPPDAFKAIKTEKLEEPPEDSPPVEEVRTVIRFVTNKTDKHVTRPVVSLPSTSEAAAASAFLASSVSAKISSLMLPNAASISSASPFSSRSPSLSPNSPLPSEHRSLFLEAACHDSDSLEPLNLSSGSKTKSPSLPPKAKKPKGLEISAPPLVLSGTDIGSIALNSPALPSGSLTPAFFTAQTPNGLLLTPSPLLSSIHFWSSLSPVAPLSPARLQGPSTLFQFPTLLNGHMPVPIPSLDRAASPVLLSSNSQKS
# Summary of the method: as §1
# [8] = target: T6, SPIC (Homo sapiens, UniProt Q8N5J4 1-248)
# T6 sequence: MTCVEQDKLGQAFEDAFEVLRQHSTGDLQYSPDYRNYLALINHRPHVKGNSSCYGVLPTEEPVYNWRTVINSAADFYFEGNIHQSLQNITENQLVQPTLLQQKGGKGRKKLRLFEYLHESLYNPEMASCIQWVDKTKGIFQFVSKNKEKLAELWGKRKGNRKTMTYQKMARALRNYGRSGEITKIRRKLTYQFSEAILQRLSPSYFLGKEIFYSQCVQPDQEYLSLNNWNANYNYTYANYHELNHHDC
# Summary of the method: as §1
# [9] = target: ELF4 (Homo sapiens, UniProt Q99607 1-663)
# Chain of ELF4 (Q99607 whole entry): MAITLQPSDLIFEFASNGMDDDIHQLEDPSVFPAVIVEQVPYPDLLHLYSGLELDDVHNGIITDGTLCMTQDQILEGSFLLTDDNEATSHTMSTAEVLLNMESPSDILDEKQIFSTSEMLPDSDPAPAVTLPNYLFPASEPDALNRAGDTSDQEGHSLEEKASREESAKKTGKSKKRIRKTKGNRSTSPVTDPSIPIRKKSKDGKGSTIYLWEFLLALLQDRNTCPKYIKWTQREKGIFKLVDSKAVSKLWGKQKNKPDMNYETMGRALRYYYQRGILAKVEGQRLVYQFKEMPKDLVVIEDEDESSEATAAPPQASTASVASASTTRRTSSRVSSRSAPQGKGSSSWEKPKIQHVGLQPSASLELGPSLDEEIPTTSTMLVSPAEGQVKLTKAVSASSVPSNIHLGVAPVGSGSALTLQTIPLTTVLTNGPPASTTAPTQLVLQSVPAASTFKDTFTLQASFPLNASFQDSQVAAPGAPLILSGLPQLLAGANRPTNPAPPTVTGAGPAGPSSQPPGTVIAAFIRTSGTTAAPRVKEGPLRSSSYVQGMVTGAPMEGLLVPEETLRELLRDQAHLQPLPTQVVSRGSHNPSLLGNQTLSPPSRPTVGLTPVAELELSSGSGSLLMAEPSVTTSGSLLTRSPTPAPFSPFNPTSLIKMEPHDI
# Summary of the method: as §1
sequence,measurement,setting,value
CGTTGC,binding signal,[1],"1.19 fold enrichment (6-mer frequency, TF over GST control)"
same,binding signal,[2],"1.04 fold enrichment (6-mer frequency, TF over GST control)"
same,binding signal,[3],"1.06 fold enrichment (6-mer frequency, TF over GST control)"
same,binding signal,[4],"1.11 fold enrichment (6-mer frequency, TF over GST control)"
same,binding signal,[5],"1.07 fold enrichment (6-mer frequency, TF over GST control)"
same,binding signal,[6],"1.18 fold enrichment (6-mer frequency, TF over GST control)"
same,binding signal,[7],"1.04 fold enrichment (6-mer frequency, TF over GST control)"
same,binding signal,[8],"1.25 fold enrichment (6-mer frequency, TF over GST control)"
same,binding signal,[9],"1.06 fold enrichment (6-mer frequency, TF over GST control)"
